Screening data (PubChem BioAssay)
Compounds with a hit are over-represented: about 2.6% of the library has one in this group of screens.
TGFb inhibitor – blocks TGF-b signaling; Potency, µM (doses to about 46.1 µM), inactives show top-dose activity, negative = inhibition, most hits filed as inhibitors; HepG2 CAGA-GFP TGF-b/SMAD3 reporter, GFP fluorescence, 18 h; TGF-beta stimulated, 500 pg/mL final; AID 588855; 410,000 tested, 1.2% active; also: potency is read from the fitted curve at half-maximal effect; % is scaled to controls: 0 for no effect and ±100 for the full control effect; nearly all actives have a fitted effect of over 65% in size
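HEPG2 CAGA-GFP cells (1000/well, DMEM with 1% FBS) were pre-incubated 2 h at 37 degrees C, given compound by pin tool, then stimulated with TGF-beta at 500 pg/mL final for 18 h before per-cell GFP fluorescence imaging.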
HepG2 viability – kills HepG2 cells in TGF-b inhibitor counter-screen; HepG2 CAGA-GFP viability, ATP luminescence, 18 h; Potency, µM (doses to about 46.1 µM), for the others: at the top dose activity change, negative = cytotoxicity, usual class: cytotoxic; 410,000 tested, 0.76% active; AID 588856; also: potency is read from the fitted curve at half-maximal effect
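CellTiter-Glo luminescence gave cytotoxicity after 18 hours at 37 degrees C. The cells were HepG2 CAGA-GFP in 1% FBS DMEM, stimulated with 500 pg/mL TGF-beta after compound addition. %Activity was normalised to no-cell wells (complete cell-killing) and DMSO (no toxicity), and curves were fitted and classified.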
ATXN2 expr inh – ATXN2 expression inhibition | HEK-293 ATXN2-luciferase reporter, luminescence, 24 h | Potency, µM (highest dose often 57 µM), for inactives: at the highest dose activity change, negative = inhibition, usual class: inhibitors | 360,000 tested, 0.72% active | AID 1745845; also: potency is read from the fitted curve at half-maximal effect; % is scaled to controls: 0 for no effect and ±100 for the full control effect; nearly all actives have a fitted effect of over 55% in size
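qHTS (up to 57 uM final) was run with 24 h compound exposure of reporter cells at 37 °C. Each well was multiplexed: SteadyGlo luminescence measured ATXN2-luciferase expression after a fluorogenic Gly-Phe-AFC viability readout (25 uM final).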
Giardia kill – Giardia lamblia killing. Giardia lamblia trophozoite viability. activity change, % at 7.66 µM, hits read low. 340,000 tested, 0.15% active. AID 540267; in the data active = activity change below about -80%; inconclusive = between about -30% and that limit;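 also: parasites exposed to compound for two days anaerobically before the ATP read; % is scaled to controls: 0 for no effect and ±100 for the full control effect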
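ATP-content bioluminescence gauges trophozoite survival. Cells (100/well) receive compound and incubate anaerobically for 48 hrs at 37 deg C; detection reagent follows for 15-30 min at room temperature.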
uPA surface inh – cell surface uPA generation inhibition; cell surface uPA generation assay, qHTS; Potency, µM (highest dose often 38.3 µM), for inactives: top-dose activity change, negative = inhibition, most hits filed as inhibitors; 330,000 tested, 0.31% active; AID 540303; active = well fitted inhibition curve with a large enough effect; inconclusive = small, poorly fitted or top-dose-only effect; inactive = no such curve, though single readings can be large or run the other way; tested in mouse RAW 264.7 cells; also: potency is read from the fitted curve at half-maximal effect; % is scaled to controls: 0 for no effect and ±100 for the full control effect; nearly all actives have a fitted effect of over 55% in size
S2 tox – cell viability loss in ATXN counter-screen; S2 cells (HEK-293 line with an ATXN2-luciferase reporter) viability, CellTiter-Fluor protease fluorescence, 24 h; Potency, µM (titrated, usually from 56.7 µM), usual class: cytotoxic; 400,000 tested, 0.49% active; also: potency is read from the fitted curve at half-maximal effect; nearly all actives have a fitted effect of over 40% in size
The depositor's hits bear a star; i = inactive; u = inconclusive; x = no result given; ! = not active in a repeat; [ ] = dose if it differs, or a comment. Unless noted, calls follow the shape of the dose curve; as a rule, active = well fitted curve in the direction sought with a large enough effect; inconclusive = small, poorly fitted or top-dose-only effect, or another doubt; inactive = no such curve, though single readings can be large; an effect the other way counts as inactive or inconclusive.

SMILES	TGFb inhibitor	HepG2 viability	ATXN2 expr inh	Giardia kill	uPA surface inh	S2 tox
S=C(Nc1ccc(Cl)c(Cl)c1)NC1CCN(Cc2ccccc2)CC1	u	11µM*	u	-10	-13%	x
Cc1ccc(/C=N/Nc2ccnc3cc(Cl)ccc23)c(C)c1	u	14µM*	35µM*	-88*	-28%	u
CCNc1ccc(N=Nc2c(C)n(C)n(-c3ccccc3)c2=O)cc1	30%	2%	0%[11.3 µM]	-98*	-8%	i
COCCn1c(C)cc(C(=O)CSc2nnnn2C2CCCC2)c1C	-19%	-6%	14µM*	-8	-17%	i
Clc1ccc2c(N/N=C/c3ccc(Br)cc3)ccnc2c1	25%	1%	-34%	-96*	-4%	u
Cn1c(N)c(C(C[N+](=O)[O-])c2ccccc2Cl)c(=O)n(C)c1=O (stereo not given)	-14%	-2%	10%	7	-9%	i
O=C(Cn1ncc(Cl)c(Cl)c1=O)NC1CCCCC1	-27%	12%	u	7	10µM*	x
CN(C)c1ccc(/C=C/C=C2/C=Cc3ccccc32)cc1	2%	-92%	x	x	x	x
CCc1nc2ccc(C(=O)Nc3cccc(NS(C)(=O)=O)c3)cn2c1N(CC)Cc1cccc(Br)c1	u	-73%	28µM*	x	x	u
Cc1nc(C)n(CC(=O)N2CCOc3ccc(CN4CCN(C)C[C@@H]4c4ccccc4)cc3C2)n1	x	x	x	x	x	i
COc1cc2nc(N3CCCN(C)CC3)nc(OC3CCN(C)CC3)c2cc1OC	-22%	-63%	x	x	x	x
COc1ccc(OCCn2cc(C=O)c3ccccc32)cc1	7.9µM*	-50%	-25%	-8	-4%	i
COc1cccc2c1C(=O)c1c(O)c3c(c(O)c1C2=O)CC(O)(C(C)=O)CC3OC1CC(O)C(O)C(C)O1 (stereo not given)	-19%	-32%	u	-26	-11%	19µM*
COc1ccc(Br)cc1C1C(C(=O)Nc2ccc(C)cc2C)=C(C)Nc2ncnn21 (stereo not given)	-4%	-3%	-6%	x	x	i
COc1ccc(OC)c(CC2C(=O)Nc3ccc(Br)cc32)c1 (stereo not given)	u	-53%	x	x	x	x
COc1ccc(CNC(=O)CNC(C)c2ccc(F)cc2)cc1 (stereo not given)	-3%	8%	0%	19	6%	i
O=[N+]([O-])c1ccc(O)c2ncccc12	5.6µM*	-31%	10µM*	-12	u	13µM*!
C=CC1=C(C(=O)O)N2C(=O)[C@@H](NC(=O)/C(=N/OCC(=O)O)c3csc(N)n3)[C@H]2SC1 (stereo in doubt)	x	x	x	x	x	i
CC1=NN(C(=O)Cc2ccc([N+](=O)[O-])cc2)C(O)(C(F)(F)C(F)(F)F)C1 (stereo not given)	11µM*	-70%	x	6	-8%	u
Cc1nn(-c2ccccc2)c2nc(-c3cccs3)cc(C(=O)NN)c12	10µM*	-29%	u	-5	-21%	i
Cc1ccc(/C=C/c2nc3ccccc3c(=O)[nH]2)cc1	-7%	-6%	x	-90*	u	i
COc1ccc(NC(=O)c2ccc(C)cc2)cc1	9%	-9%	x	-23	10µM*	i
O=C(Nc1nc(OCCN2CCCC2=O)cnc1/C=C\c1ccccc1)c1cc2ccccc2s1	-5%	-22%	-17%	x	x	i
COc1cc(=O)n2c(c1C(=O)N(C)Cc1nccs1)CCN(Cc1c(F)ccc(F)c1F)CC2	x	x	x	x	x	i
Cc1cccc(Nc2nc(N)c([N+](=O)[O-])c(N3CC(C)OC(C)C3)n2)c1 (stereo not given)	0%	1%	-29%	20	-14%	u
SMILES	TGFb inhibitor	HepG2 viability	ATXN2 expr inh	Giardia kill	uPA surface inh	S2 tox
CCc1ccc(C2=NNC(=Nc3cccc(S(=O)(=O)N(C)C)c3)SC2)cc1	13µM*	-41%	u	-18	-11%	u
CC(NC(=O)c1ccc(CSc2nc3ccncc3n2Cc2ccc(F)cc2)cc1)c1ccccc1 (stereo not given)	u	-29%	-8%	x	x	u
O=C1C=C(C2CCCCC2)C(=O)c2ccccc21	-24%	-17%	-4%	-7	-8%	i
COc1ccc(CN2CCOc3ccc(CN4CCC(O)CC4)cc3C2)c(OC)c1OC	x	x	x	x	x	i
O=C(Cc1ccccc1Nc1c(Cl)cccc1Cl)OCO/N=[N+](\[O-])N1CCCC1	u	-56%	x	-16	x	x
CC(C)(C)c1ccc(C(=O)NC2(C(F)(F)F)NC(=O)N(CCc3ccccc3)C2=O)cc1 (stereo not given)	10µM*	20µM*	u	x	x	u
O=C(COc1ccccc1C(=O)Nc1cccc([N+](=O)[O-])c1)Nc1ccc(Br)cc1	u	-21%	x	x	x	x
NS(=O)(=O)c1cc2c(cc1Cl)CN(C1CCCCC1)C2=O	x	x	8%	x	x	i
O=S(=O)(c1ccc(F)cc1)N1CCN(c2nc(-c3ccccc3)nc3ccccc23)CC1	0%	10%	x	2	x	x
O=C(O)c1ccc(N2C(=O)/C(=C/C=C/c3ccccc3)SC2=S)cc1	-12%	-5%	3%	-21	11%	i
CCCN(CC(=O)Nc1ccccc1C)C(=O)CCCOc1ccc(Br)cc1	-23%	-28%	x	-4	3%	i
COc1ccc(Cl)cc1NC(=S)NNC(=O)C1(C)CC1(Cl)Cl (stereo not given)	20µM*	-42%	-11%	-6	-1%	i
CCCCc1c(C)c(C#N)c2[nH]c3ccccc3n2c1=O	3.2µM*	-52%	u	-6	-4%	i
CCC(=O)N1N=C(c2ccc(C)o2)CC1c1ccc(N(C)C)cc1 (stereo not given)	-2%	7.1µM*	-2%	-8	7%	i
C=CCC[C@H](Cc1ccc(F)cc1)C(=O)OC[C@@H](Cc1c[nH]c2ccccc12)NC(=O)[C@@H](CC=C)CC(=O)N[C@H](CO)Cc1ccccc1	-67%	-16%	-17%	27	1%	u
CC(C)(C)NC(=O)CN(C(=O)Cn1nnc(-c2ccc(Cl)cc2)n1)C1CCN(Cc2ccccc2)CC1	16µM*	18µM*	-16%	5	-4%	u
CCc1ccccc1NC(=O)c1ccc(Cn2nc(N3CCN(c4ccccc4)CC3)ccc2=O)o1	u	-30%	20µM*	x	x	u
CCc1ccc(NC(=O)CSc2nnc(-c3ccc(N)cc3)n2C)cc1	1%	-1%	x	x	x	x
Cc1cc(C)c(CN2CCN(CCCn3cnc(C(=O)Nc4ccc(C)c(C)c4)n3)CC2)c(C)c1	u	18µM*	u	7	u	x
CC(=O)Nc1ccc(SC[C@H](C)CN2CC[C@H](C(C)(C)C)CCC2=O)cc1	u	-26%	u	11	-2%	28µM*
COc1ccccc1C1CN(CC(=O)N2CCC(N3CCOCC3)CC2)Cc2ccccc2O1 (stereo not given)	x	x	x	x	x	i
Cn1cnc2ncnc(Oc3ccc(Br)cc3)c21	12%	-29%	-7%	-19	-2%	i
